Measured values published in PubChem BioAssay AID493214 (National Center for Advancing Translational Sciences (NCATS), 2011).
The source made the active and inactive calls. Calls come from the whole dose curve; as a rule, active = well fitted inhibition curve with a large enough effect; inactive = no such curve, though single readings can be large or run the other way.

Each compound was assayed against 4'-phosphopantetheinyl transferase Sfp (Bacillus subtilis) (UniProt P39135) (assay: Inhibitos of Bacillus subtilis Sfp phosphopantetheinyl transferase (PPTase): Dry Powder Followup). Details: purified Sfp PPTase enzyme assay, dry powder retest; series mostly up to 114 µM.
4'-phosphopantetheinyl transferase Sfp (Bacillus subtilis), sequence (P39135 whole entry, looked up): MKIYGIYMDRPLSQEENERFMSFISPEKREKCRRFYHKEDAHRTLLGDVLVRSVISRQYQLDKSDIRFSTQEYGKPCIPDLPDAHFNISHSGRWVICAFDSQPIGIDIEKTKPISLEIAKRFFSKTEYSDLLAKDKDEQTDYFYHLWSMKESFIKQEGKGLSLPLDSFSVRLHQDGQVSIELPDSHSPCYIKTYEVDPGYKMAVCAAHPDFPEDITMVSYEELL
Excerpt: The covalent attachment of a phosphopantetheinyl (4'-PP) arm to a variety of synthases and other proteins is a key posttranslational protein modification. The 4'-PP is installed on the proteins post-translationally from coenzyme A (CoA) on a conserved serine residue by action of phosphopantetheinyl transferase (PPTase) enzymes. Phosphopantetheinylation is essential for synthase activity, and removal of the PPTase gene precludes natural product synthesis in microorganisms, or in the case of fatty acid biosynthesis, renders the organism unviable. PPTase enzymes belong to a distinct structural superfamily. Within bacteria, these enzymes are grouped into two classes based upon primary structure, the AcpS-Type and Sfp-Type PPTases.
Sfp-type PPTases, corresponding to an activator of surfactin production in Bacillus subtilis, are responsible for modifying type I polyketide and nonribosomal peptide synthases of prokaryotes. Sfp-type PPTases are responsible for the activation of a variety of pathogen-associated virulence factors. […]
In search of small molecule Sfp-PPTase inhibitors, a fluorescence quenching assay was developed for detection of Bacillus subtilis Sfp-PPTase enzymatic activity in a miniaturized high-throughput format. […]
Inhibition of Sfp-PPTase was detected by recording the fluorescence intensity change over a 30-minute reaction period at a 525 nm excitation and 598 nm emission. […]
Three uL of reagents, consisting of buffer (in columns 3 and 4 as negative control) and Sfp-PPTase (in columns 1, 2, 5 - 48) were dispensed into 1,536-well Greiner black solid bottom plate. […] The plate was then centrifuged at 1000 rpm for 15 seconds, and the fluorescence intensity recorded on a ViewLux High-throughput CCD imager (Perkin-Elmer) using standard BODIPY optics (525 nm excitation and 598 nm emission). The plate was then incubated for 30 minutes, and a second read on the ViewLux was performed. The fluorescence intensity difference over the 30-minute period was used to calculate the respective reaction rate for each well.

outcome, inactive:
Cn1c(SCC(=O)c2cc3ccccc3o2)nnc1-c1ccccc1
Clc1ccccc1-c1nn2c(-c3ccncc3)nnc2s1
O=c1[nH]c2ccccc2n2c(-c3ccccc3)nnc12
